Screens (PubChem BioAssay)
PG9 Ab binder = binds the HIV-1 gp120 antibody PG9; TR-FRET gp120-PG9 antibody binding; inhibition, % at 6.7 µM; hit rate 0.43% among 360,000; AID 624416; in the data active = inhibition above about 8.5%
KLK7 zymogen act = activators of human kallikrein-7 zymogen | purified proKLK7, EDANS-DABCYL substrate fluorescence; 100% is mature enzyme control, 0% vehicle | P49862 | activation, % at 7 µM | hit rate 0.9% among 370,000 | AID 652039;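 active = activation above the mean of all tested compounds plus 3 SD, computed per campaign excluding outliers beyond control limits, cut at about 13% in these data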
Target sequence (P49862 whole entry, looked up): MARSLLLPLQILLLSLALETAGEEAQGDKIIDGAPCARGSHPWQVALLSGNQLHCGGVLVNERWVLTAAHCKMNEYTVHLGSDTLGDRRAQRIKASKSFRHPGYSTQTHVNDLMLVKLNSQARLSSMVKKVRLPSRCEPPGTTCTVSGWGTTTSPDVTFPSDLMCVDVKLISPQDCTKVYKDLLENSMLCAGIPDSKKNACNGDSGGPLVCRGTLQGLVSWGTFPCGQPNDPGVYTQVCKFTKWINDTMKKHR
NR1D1 modulator = modulators of human Rev-erb alpha DNA binding; Rev-erbα–FITC-DNA binding, fluorescence polarization, 90 min; activity, % at 10 µM; AID 1259318; hit rate 0.79% among 370,000; P20393;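 active = activity above about 14%, limit read from the data; passing the limit was not always enough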;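 note: 0% = DMSO wells with 35 nM protein and 100% = DMSO wells with 750 nM protein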
PP5 primary = blocks human protein phosphatase 5 activity; P53041; purified PP5c, OMFP substrate fluorescence; inhibition, % at 6.7 µM; hit rate 0.18% among 320,000;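 active = inhibition above the campaign's mean inhibition across all tested compounds plus 3 SD, cut at about 9.5% in these data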;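 note: 0% = DMSO only and 100% = 100 µM cantharidin control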
Target sequence (P53041 whole entry, looked up): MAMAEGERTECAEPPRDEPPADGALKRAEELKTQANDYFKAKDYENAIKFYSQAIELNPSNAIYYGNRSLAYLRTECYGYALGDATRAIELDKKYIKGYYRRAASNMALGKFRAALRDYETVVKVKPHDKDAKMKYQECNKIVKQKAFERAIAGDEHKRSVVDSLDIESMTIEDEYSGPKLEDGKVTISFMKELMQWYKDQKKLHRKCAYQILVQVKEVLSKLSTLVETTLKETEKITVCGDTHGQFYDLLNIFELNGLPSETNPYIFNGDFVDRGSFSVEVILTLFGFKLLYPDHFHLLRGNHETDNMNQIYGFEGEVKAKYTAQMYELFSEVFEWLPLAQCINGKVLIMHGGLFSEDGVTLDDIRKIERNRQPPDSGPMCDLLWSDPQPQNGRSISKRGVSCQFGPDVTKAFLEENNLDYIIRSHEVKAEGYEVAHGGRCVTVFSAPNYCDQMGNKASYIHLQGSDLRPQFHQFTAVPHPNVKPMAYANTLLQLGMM
GASC-1 inh = human JMJD2C demethylase inhibition; Q9H3R0; GST-JMJD2C(1-420) H3K9me3 demethylation, DELFIA europium; inhibition, % at 2.35 µM; hit rate 0.069% among 330,000;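 active = more than half of a compound's replicate wells show inhibition beyond 50%, single wells judged on their own value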;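 note: signal counts dimethyl H3K9 product captured on neutravidin plate; 0% = median of DMSO wells and 100% = 0.3 times that DMSO median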
PP1 inh = PP1-alpha (human) inhibition in PP5 counter-screen; P62136; inhibition, % at 6.7 µM; hit rate 0.9% among 320,000; purified PP1alpha, OMFP fluorescence;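 active = inhibition above the mean inhibition of all tested compounds plus 3 SD, computed separately for each screening campaign, cut at about 15% in these data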
NR1D1 mod conf = Rev-erb alpha (human) modulation, hit confirmation; Rev-erb alpha FITC-DNA binding, fluorescence polarization, 90 min; activation, % at 25 µM; hit rate 61% among 3,000; shares compounds with NR1D1 modulator;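 active = activation at or above a set limit, or at least 3 SD above the negative control mean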;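 note: 0% = 35 nM protein with DMSO and 100% = 750 nM protein high control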
RORg DNA counter = RORgamma DNA-binding activity, dose-response counter-screen. shares compounds with NR1D1 modulator. purified RORgamma protein-FITC-DNA binding, fluorescence polarization. IC50, µM. hit rate 8% among 910;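 active = Compounds whose fitted half-maximal concentration for disrupting protein-DNA binding is below 10 micromolar; the record names Rev-erb in its text, so the target is in doubt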
Numbers without * were called inactive; i = inactive; nt = no result given. Hits are enriched below; roughly 2.8% of the tested compounds scored in any of these assays.

SMILES | PG9 Ab binder | KLK7 zymogen act | NR1D1 modulator | PP5 primary | GASC-1 inh | PP1 inh | NR1D1 mod conf | others
COc1cc(SC)ccc1C(=O)Nc1ccc(S(=O)(=O)N2CCCC2)cc1 | 1.7 | -0.1 | 57.2* | 0.3 | 5.0 | -0.3 | 29.6*
Cc1ccc2c(c1)N(CCCC(=O)NCc1c(F)cccc1F)C(=O)CO2 | nt | 0.3 | -0.6 | nt | nt | nt | nt
CC(C)(C)c1nc(SCC(=O)Nc2ccc3c(c2)OCCO3)c2ccccc2n1 | 2.6 | 0.5 | 73.1* | 2.3 | -2.4 | -1.5 | 35.4* | RORg DNA counter=3.01*
CC(=O)N1CCN(c2ccc(N3CCN(Cc4ccccc4)[C@H](C)C3)c(C)c2)[C@H](C)C1 | -1.8 | 1.0 | -4.8 | nt | nt | nt | nt
CC(C)OC(=O)CC(=O)CSc1nc(-c2ccc(F)cc2)cc(-c2ccccc2)c1C#N | 0.6 | -5.0 | 35.9* | 4.6 | 1.5 | 6.0 | 26.4*
Cc1cc2cc(C#N)c(SCC(=O)Nc3nonc3C)nc2cc1C | -0.9 | 0.3 | 20.4* | 0.8 | 14.5 | -1.5 | 33.3* | RORg DNA counter=i
O=C(COc1ccccc1)NC(=S)Nc1ccc2c(c1)Cc1ccccc1-2 | -0.8 | -0.2 | 77.3* | 1.0 | -0.8 | 2.2 | 25.1*
COc1ccc(-c2nnc3ccc(SCC(=O)Nc4nc5ccc(C)cc5s4)nn23)cc1OC | -1.3 | 0.4 | 25.1* | 6.2 | 0.3 | -0.6 | 25.9*
Cc1ccccc1CN1CCCCC(NC(=O)C(C)(C)C)C1=O (centres undefined) | nt | -0.2 | 1.7 | nt | nt | nt | nt
CC1CN(C(=O)/C=C/c2ccccc2[N+](=O)[O-])CC(C)O1 (centres undefined) | -0.6 | -0.1 | 17.6* | 4.2 | 2.8 | -2.3 | -3.8
CCOC(=O)c1cc2c(=O)n3ccccc3nc2n(CCCOC)c1=NC(=O)c1cccnc1 | nt | nt | nt | 2.4 | -2.4 | -3.5 | nt
O=S(=O)(c1ccc2nc(N3CCN(c4ccccc4)CC3)ccc2c1)N1CCCCC1 | -0.1 | -0.1 | 83.3* | 0.3 | 7.1 | 0.6 | 56.4* | RORg DNA counter=>40
CC(=O)Nc1c(-c2ccc(C)cc2)nc2ncccn12 | nt | 10.2 | 1.2 | nt | nt | nt | nt
C[C@@H](NC(=O)Cn1cnc2c(NCc3ccccc3)ncnc21)c1cccc2ccccc12 | -0.8 | -0.2 | 0.0 | nt | nt | nt | nt
c1csc(-c2nc(-c3ccc(-c4ccon4)s3)no2)c1 | 5.4 | 0.1 | 21.2* | 0.3 | -4.0 | 3.8 | 10.7
CC(C)(O)P(C)(=O)c1ccccc1 (centres undefined) | 0.4 | 0.0 | -0.7 | 0.8 | 3.0 | 0.1 | nt
COCc1cc(C)nc(Nc2ccc(C)cc2C)c1C#N | -1.2 | 0.0 | 28.8* | 0.2 | 17.0 | -2.6 | 1.5
Cc1ccc(-c2cc(C(=O)NCc3cnn(C)c3C)c3cc(Br)ccc3n2)cc1 | -7.5 | -0.1 | 31.8* | -7.1 | -2.8 | 3.3 | 10.8
COc1ccc(-c2nc(-c3cccs3)c(-c3cccs3)[nH]2)cc1OC | 6.7 | -12.8 | 44.1* | 4.3 | 0.9 | -0.7 | 64.4* | RORg DNA counter=>40
COc1ccc2oc(-c3ccccc3)c(C(=O)O)c2c1 | 1.3 | 6.5 | 5.0 | 1.4 | 19.3 | 1.3 | nt
CC(=O)c1cccc(NC(=O)CC2S/C(=N/N=C/c3ccccc3)NC2=O)c1 (centres undefined) | -0.1 | -0.2 | -0.1 | 2.7 | -5.6 | 12.5 | nt
O=C(NCCOc1ccccc1)c1ccc2c(c1)S(=O)(=O)c1cc(Cl)ccc1C2=O | 0.1 | -0.7 | 23.5* | nt | -3.3 | nt | 15.3
CCCC(=O)N(c1ccc(OCC)cc1)S(=O)(=O)c1ccc2c3c(cccc13)C(=O)N2C | 0.0 | -9.8 | 43.0* | 3.2 | 13.2 | 5.3 | 16.7
COc1ccc(N2CCN(C(=O)c3ccc4c(c3)NC(=O)C(CSCc3ccccc3F)N4)CC2)cc1 (centres undefined) | -1.2 | -0.6 | -3.5 | nt | nt | nt | nt
O=C(c1cccc(Oc2ccccc2)c1)N1CCC(Oc2cccnc2)CC1 | nt | -0.7 | -5.9 | nt | nt | nt | nt
SMILES | PG9 Ab binder | KLK7 zymogen act | NR1D1 modulator | PP5 primary | GASC-1 inh | PP1 inh | NR1D1 mod conf | others
CCC(=O)c1ccc(OCc2ccc(C(=O)c3ccccc3)cc2)cc1 | 1.1 | 0.0 | 69.9* | 1.5 | -10.8 | 5.2 | 149.2* | RORg DNA counter=>40
CC(=O)OC12CCCN(C1)/C(=C/c1cccc(Cl)c1)C2 (centres undefined) | nt | -0.4 | 0.9 | nt | nt | nt | nt
O=C(Nc1cccc([N+](=O)[O-])c1)NC1CCS(=O)(=O)C1 (centres undefined) | 0.7 | 0.3 | -1.2 | -2.9 | 7.4 | -5.5 | nt
CCCCOc1ccc(C(=O)NC2CCCCN(C)C2=O)cc1 (centres undefined) | -1.0 | 0.4 | -8.6 | nt | nt | nt | nt
COc1ccc2[nH]c3c(=O)n(CCN4CCOCC4)cnc3c2c1 | 0.7 | 7.9 | -3.4 | 1.1 | -4.5 | -1.9 | nt
CNc1ccccc1/C(O)=C(\C#N)C(=O)NCc1cccc2ccccc12 | nt | -0.5 | 41.9* | nt | nt | nt | 25.8*
CCN(CC)CCOC(=O)c1ccc(N/C=C(/C#N)c2nc(-c3cc4ccccc4oc3=O)cs2)cc1 | -13.3 | 8.2 | 1.3 | nt | -2.4 | nt | nt
COc1ccc(C2CC(c3ccc(Cl)c(Cl)c3)Nc3nc(N)nn32)cc1 (centres undefined) | -0.1 | -0.1 | 31.4* | 0.4 | 0.5 | 3.6 | 16.6*
COC(=O)c1cccc(Cn2ccc3ccc(-c4ccc5ccn(Cc6cccc(C(=O)OC)c6)c5c4)cc32)c1 | nt | -2.0 | 51.1* | nt | nt | nt | 0.7
c1ccc(-c2c[nH]c3cccc(-c4cc5ccccc5o4)c23)cc1 | nt | -38.5 | -0.2 | nt | nt | nt | nt
COc1ccc(NC(=O)c2ccc(C(=O)c3cc(OC)ccc3OC)cc2)cc1 | nt | nt | 46.0* | 3.6 | -10.7 | 3.1 | 33.5* | RORg DNA counter=>40
CC(C)C[C@H](NC(=O)c1nc[nH]c1C(=O)NC(c1ccccc1)c1ccccc1)C(=O)OC(C)(C)C | -0.2 | 0.6 | 6.8 | 0.2 | -29.7 | 8.8 | nt
CCn1cc(C(=O)NCCc2ccc(Cl)cc2)c(=O)c2cc(S(=O)(=O)N(C)C)ccc21 | 0.4 | 0.3 | 43.9* | nt | 7.3 | nt | 26.8*
CCOC(=O)C1=C(C)N(C)C(=O)NC1c1c(C)nn(-c2ccc(C)cc2)c1Cl (centres undefined) | 1.6 | -0.6 | -0.9 | 0.5 | 6.5 | 2.9 | nt
O=C(Nc1ccccc1)c1cccc(-c2nnc(-c3ccccc3)o2)c1 | 1.0 | 0.2 | 30.4* | -0.3 | 12.5 | 0.4 | 10.3
CCn1cc(C2N3CC4(C)CN2CC(C)(C3)C4=O)c2ccccc21 (centres undefined) | -1.1 | 0.5 | 50.0* | 2.5 | -15.4 | -0.6 | 56.1* | RORg DNA counter=i
Cc1cc(NC(=O)CC(C)(C)C)nc2c1c(=O)oc1ccccc12 | -0.3 | -0.2 | 38.5* | 0.9 | 12.0 | -1.1 | 8.4
CCCCOc1ccc(N(CC(=O)NC2CCCCC2)C(=O)c2snc(C(N)=O)c2N)cc1 | 4.2 | 0.8 | 63.7* | -0.1 | -22.0 | -0.3 | 40.5* | RORg DNA counter=i
COc1ccc(N2C(=O)c3cccc4c(N(C)CCO)ccc(c34)C2=O)cc1 | -2.9 | -12.4 | 41.6* | nt | -8.0 | nt | 36.5* | RORg DNA counter=>40
CS(=O)(=O)c1ccc(Cl)c(NC(=O)CSc2nnc(C3CC3)n2C2CC2)c1 | 0.1 | 0.7 | 16.9* | 0.9 | 10.3 | 0.1 | -0.1
O=[N+]([O-])c1cccc(-c2nc(-c3cccs3)c(-c3cccs3)[nH]2)c1 | 0.1 | 0.0 | 28.5* | 5.8 | 3.6 | 8.7 | 25.3*
